Hit rate of the full screen: of about 5,500 compounds, about 2,000 (36%) were called active. Inconclusive results (about 18%) are left out. No stated cut-off is given here; in the data, active means normalized growth mostly below about 0.91 (no sharp cut-off); inconclusive means no clear call, values can overlap the other calls; inactive means mostly above about 0.92. The list shows a part of the results.
Assay: chemical genetic growth profiling, strain panel (AID 1159580);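 further: tested at 20 µM; growth read once vehicle control cultures reached saturation at 30 °C; 1 = growth at the plate median or of vehicle wells; lower values mean less growth of the strain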
Conditions: S. cerevisiae deletion strains, growth OD

Measured: normalized growth

CC(CCC(=O)O)[C@H]1CCC2C3CC[C@@H]4C[C@H](O)CC[C@]4(C)C3C=C[C@@]21C (some centres not stated)
inactive: locus YAL021C, strain ccr4, active compounds read low 0.968 | locus YAL030W, strain snc1, active compounds read low 1.01 | locus YBL061C, strain skt5, active compounds read low 1.01 | locus YBR009C, strain hhf1, active compounds read low 0.964 | locus YBR023C, strain chs3, active compounds read low 0.95 | locus YBR171W, strain sec66, active compounds read low 0.976 | locus YBR231C, strain swc5, active compounds read low 1.02 | locus YBR279W, strain paf1, active compounds read low 0.972 | locus YCL011C, strain gbp2, active compounds read low 0.994 | locus YCL016C, strain dcc1, active compounds read low 0.962 | locus YCL061C, strain MRC1, active compounds read low 0.989 | locus YCL069W, strain vba3, active compounds read low 0.997 | locus YCR088W, strain abp1, active compounds read low 1.02 | locus YDL005C, strain med2, active compounds read low 0.992 | locus YDL040C, strain nat1, active compounds read low 1.01 | locus YDR001C, strain nth1, active compounds read low 1.01 | locus YDR069C, strain doa4, active compounds read low 1 | locus YDR159W, strain sac3, active compounds read low 0.948 | locus YDR297W, strain sur2, active compounds read low 1 | locus YDR334W, strain swr1, active compounds read low 0.991 | locus YDR335W, strain msn5, active compounds read low 0.969 | locus YEL003W, strain gim4, active compounds read low 0.968 | locus YEL037C, strain rad23, active compounds read low 0.995 | locus YEL061C, strain CIN8 (second series), active compounds read low 1.01 | locus YER015W, strain faa2, active compounds read low 1.01 | locus YER016W, strain bim1, active compounds read low 0.999 | locus YER111C, strain swi4, active compounds read low 1 | locus YER155C, strain BEM2 (second series), active compounds read low 1.08 | locus YFR010W, strain ubp6, active compounds read low 0.987 | locus YGL167C, strain pmr1, active compounds read low 0.989 | locus YGL227W, strain vid30, active compounds read low 1.03 | locus YGL240W, strain doc1, active compounds read low 0.982 | locus YGL253W, strain hxk2, active compounds read low 0.955 | locus YHR013C, strain ard1, active compounds read low 0.973 | locus YHR027C, strain rpn1, active compounds read low 0.996 | locus YJL092W, strain hpr5, active compounds read low 0.986 | locus YJL095W, strain BCK1 (second series), active compounds read low 1 | locus YJL115W, strain asf1, active compounds read low 1.01 | locus YJL129C, strain trk1, active compounds read low 0.879 | locus YJL154C, strain vps35, active compounds read low 1.03 | locus YJL187C, strain SWE1, active compounds read low 0.972 | locus YKR026C, strain gcn3, active compounds read low 1.03 | locus YKR091W, strain srl3, active compounds read low 1.01 | locus YLL001W, strain dnm1, active compounds read low 1 | locus YLL026W, active compounds read low 1.01 | locus YLL041C, strain sdh2, active compounds read low 1 | locus YLR027C, strain aat2, active compounds read low 0.944 | locus YLR258W, strain gsy2, active compounds read low 0.998 | locus YLR342W, strain FKS1, active compounds read low 0.968 | locus YLR357W, strain rsc2, active compounds read low 1.13 | locus YLR370C, strain arc18, active compounds read low 0.955 | locus YLR384C, strain iki3, active compounds read low 1.03 | locus YMR129W, active compounds read low 1.02 | locus YMR205C, strain PFK2, active compounds read low 0.966 | locus YMR231W, strain pep5, active compounds read low 0.963 | locus YNL209W, strain ssb2, active compounds read low 0.99 | locus YNL248C, strain rpa49, active compounds read low 0.904 | locus YNL322C, strain KRE1 (second series), active compounds read low 1.04 | locus YNR049C, strain mso1, active compounds read low 1 | locus YOR080W, strain dia2, active compounds read low 0.997 | locus YOR265W, strain rbl2, active compounds read low 1.01 | locus YOR270C, strain vph1, active compounds read low 0.808 | locus YPL240C, strain hsp82, active compounds read low 0.997
active: locus YAL026C, strain drs2, active compounds read low 0.907 | locus YDR137W, strain rgp1, active compounds read low 0.501 | locus YDR195W, strain ref2 1.2 [resistant] | locus YDR392W, strain spt3, active compounds read low 0.485 | locus YGL173C, strain kem1, active compounds read low 0.812 | locus YHR142W, strain chs7, active compounds read low 0.839 | locus YJL164C, strain tpk1, active compounds read low 0.899 | locus YJL166W, strain qcr8, active compounds read low 0.894 | locus YKL160W, strain elf1, active compounds read low 0.881 | locus YLR221C, strain rsa3, active compounds read low 0.898 | locus YLR262C, strain YPT6 (second series), active compounds read low 0.532 | locus YLR320W, strain mms22, active compounds read low 0.742 | locus YML120C, strain ndi1, active compounds read low 0.861 | locus YMR058W, strain fet3, active compounds read low 0.869 | locus YMR125W, strain sto1, active compounds read low 1.11 [resistant] | locus YNL071W, strain lat1, active compounds read low 0.792 | locus YOR001W, strain rrp6, active compounds read low 0.86 | locus YOR070C, strain gyp1, active compounds read low 0.9 | locus YOR083W, strain WHI5, active compounds read low 0.85 | locus YOR106W, strain vam3, active compounds read low 0.842 | locus YOR290C, strain snf2, active compounds read low 0.83 | locus YPL051W, strain arl3, active compounds read low 0.817 | locus YPL078C, strain atp4, active compounds read low 0.834 | locus YPL106C, strain sse1, active compounds read low 1.22 [resistant]

From PubChem BioAssay AID1159580 (chemical genetic matrix, 2015)
